Screens from PubChem.
TPT1 inhibitor: Candida albicans TPT1 enzyme inhibitors, primary screen, biochemical, fluorescence polarization; tRNA 2'-phosphotransferase TPT1 (Candida albicans SC5314); recombinant caTPT1, FP RNA substrate dephosphorylation; inhibition, % at 5 µM; hit rate 0.81% among 300,000; AID 1962, 2009;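 active means inhibition above the mean of all tested compounds plus 3 SD, set per screening campaign, cut at about 24% in these data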
HNF4A DNA FP: change in binding of human HNF4A to DNA, primary screen, biochemical, fluorescence polarization, FITC-DNA; AID 1224865, 2016; activity change, % at 10 µM; 1 h; hit rate 0.3% among 360,000; Hepatocyte nuclear factor 4-alpha (Homo sapiens), P41235; in the data active means activity change above about 30%, passing the limit was not always enough
CTSL1 counter: Fasciola hepatica cathepsin L1 inhibitors, primary screen, counter-screen for PFM18AAP inhibitor project, biochemical, QFRET, fluorogenic peptide substrate. recombinant F. hepatica cathepsin L1, Z-Leu-Arg-MCA fluorescence. inhibition, % at 5.96 µM. hit rate 0.49% among 300,000. AID 1906, 2009;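 active means inhibition above the mean of all tested compounds plus 3 SD, set per screening campaign, cut at about 17% in these data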
PHOSPHO1 block: PubChem AID 1565; Phosphoethanolamine/phosphocholine phosphatase (Homo sapiens), Q8TCT1; recombinant PHOSPHO1, absorbance phosphatase assay; inhibition, % at 13.3 µM; hit rate 1.1% among 290,000; in the data active means inhibition above about 60%
Target sequence (Q8TCT1 whole entry, looked up): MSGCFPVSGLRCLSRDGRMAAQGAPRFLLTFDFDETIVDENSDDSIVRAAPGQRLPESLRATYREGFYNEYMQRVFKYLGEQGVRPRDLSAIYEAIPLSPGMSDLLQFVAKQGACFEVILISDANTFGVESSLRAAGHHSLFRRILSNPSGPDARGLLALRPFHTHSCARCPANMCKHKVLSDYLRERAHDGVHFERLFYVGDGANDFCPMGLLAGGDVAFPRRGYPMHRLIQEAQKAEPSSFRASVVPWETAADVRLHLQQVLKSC
NRP1-CendR mod: modulators of CendR peptide binding to NRP-1, primary screen, biochemical, fluorescence polarization, uHTS; inhibition, % at 25 µM; FAM-RPARPAR peptide binding to NRP-1; Neuropilin-1 (Homo sapiens), O14786; hit rate 0.85% among 360,000; AID 602438, 2012;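 active means inhibition or corrected inhibition above about 18%, plus a signal ratio from 0.5 to 1.5, limit read from the data, passing the limit was not always enough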
Rpn11 inh: Rpn11 (PSMD14) deubiquitinase inhibitors, primary screen, biochemical, fluorescence polarization, uHTS; 26S proteasome non-ATPase regulatory subunit 14 (Homo sapiens), O00487; human 26S proteasome, Ub4-pepOG fluorescence polarization; 20S core pre-blocked with epoxomicin; inhibition, % at 20 µM; hit rate 0.59% among 360,000;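 active means inhibition at 20 µM, scaled to each plate's controls, above about 33%, limit read from the data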
Target sequence (O00487 whole entry, looked up): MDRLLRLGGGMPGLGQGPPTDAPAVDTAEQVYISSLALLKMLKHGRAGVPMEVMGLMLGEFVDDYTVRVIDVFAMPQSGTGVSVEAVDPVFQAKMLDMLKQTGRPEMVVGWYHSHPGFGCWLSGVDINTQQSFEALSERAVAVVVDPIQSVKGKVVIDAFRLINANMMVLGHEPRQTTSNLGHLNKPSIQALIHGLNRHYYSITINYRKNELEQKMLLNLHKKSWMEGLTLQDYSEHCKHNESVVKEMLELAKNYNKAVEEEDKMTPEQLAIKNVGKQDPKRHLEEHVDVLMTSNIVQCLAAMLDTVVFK
Numbers stand for hits; i = inactive; nt = not tested or not shown; ! = a repeat was not active. A selection: hits, their analogues and other compounds. The true share with any hit is near 3.3%.

SMILES | TPT1 inhibitor | HNF4A DNA FP | CTSL1 counter | PHOSPHO1 block | NRP1-CendR mod | Rpn11 inh
CC(C)(C)N(NC(=O)Nc1ccccc1)C(=O)c1ccccc1 | i | i | i | i | i | i
CC1CCCCN1C(=S)NCCc1ccccc1 (centres undefined) | i | i | i | 88.1 | i | i
Cc1ccc(NC(=S)N/C(=N/S(=O)(=O)c2ccccc2)c2ccccc2)cc1 | i | i | i | i | 22! | i
O=C(CCl)N1CCN(S(=O)(=O)c2ccc3ccccc3c2)CC1 | i | i | 19 | i | i | i
CCn1c(-c2nn(C)c(C)c2Cl)n[nH]c1=S | i | i | i | i | i | i
O=C(CSc1nnnn1C1CCCC1)Nc1ccc(F)cc1 | i | i | i | 62 | i | i
CCOc1ccc(-c2c(C(=O)N/N=C/c3sccc3C)nnn2-c2nonc2N)cc1 | i | i | i | i | 23.6 | i
S=c1[nH]nc(-c2cccc(Cl)c2)n1Cc1ccccc1 | i | i | i | 68.9 | i | i
O=C1C=C(c2ccc(Oc3ccccc3)cc2)C[C@@H](c2ccc(Cl)cc2)C1 | nt | i | nt | nt | 32 | i
O=C(Nc1ccccc1-c1nnn(CC(=O)N2CCc3ccccc3C2)n1)C1CCC1 | i | i | i | i | 28 | i
O=c1[nH]n2c(=O)c3c([nH]c2c1N=Nc1cccc(Cl)c1)CCCC3 | i | i | i | 75.7 | i | i
CC(=O)Nc1ccc(OCCC[n+]2ccccc2)cc1 | i | i | i | 60.1 | i | i
C=CCC(C#Cc1ccc(C)cc1)N(CC)CC (centres undefined) | i | i | i | i | 29 | i
O=[N+]([O-])c1ccc(Cc2ccncc2)cc1 | i | i | i | i | 25.6 | i
C=CCNC(=O)/C(C#N)=C/c1ccc(C)o1 | i | i | i | i | i | i
COc1cc(C(c2nnnn2C(C)(C)C)N2CCN(C)CC2)cc(OC)c1OC (centres undefined) | i | i | i | i | i | i
O=C(CCNS(=O)(=O)c1ccc(OC(F)(F)F)cc1)NCCc1c[nH]c2ccccc12 | nt | i | nt | nt | i | i
CCOc1cccc(C2C(C(=O)c3ccc(C)o3)=C(O)C(=O)N2Cc2ccncc2)c1 (centres undefined) | i | i | i | i | i | i
CCC(C)(C)C(=O)Nc1cc([N+](=O)[O-])ccc1Cl | i | i | i | i | i | i
NS(=O)(=O)c1ccc(NC(=S)NC2CCCC2)cc1 | i | i | i | 81 | i | i
Cc1nc(NCCCn2ccnc2)c2oc3ccccc3c2n1 | i | i | i | i | i | i
Cc1ccc(SCC(=O)OC(C)C(=O)Nc2ccc(S(N)(=O)=O)cc2)cc1C (centres undefined) | i | i | i | nt | 44.5 | i
COCCNC(=O)C(=O)Nc1cccc(Br)c1 | i | i | i | i | 29 | i
Cc1ccc(S(=O)(=O)/N=C(/NC(=S)Nc2ccccc2)c2ccccc2)cc1 | i | i | i | i | i | i
O=C(NCc1ccccc1)C1CCCN(S(=O)(=O)c2cccc3nonc23)C1 (centres undefined) | i | i | i | i | i | i
SMILES | TPT1 inhibitor | HNF4A DNA FP | CTSL1 counter | PHOSPHO1 block | NRP1-CendR mod | Rpn11 inh
COc1cccc(/C=N/Nc2cc(N3CCOCC3)ncn2)c1O | i | i | i | i | i | i
Cc1nc(-c2ccccc2)nc2n[nH]c(N)c12 | i | i | i | nt | i | i
CCCCn1c(/N=C/c2ccc3c(c2)OCO3)nc2ccccc21 | i | i | i | i | i | i
CCOC(=O)N1CCC(Nc2c(OCC)c(=O)c2=O)CC1 | i | i | 36.0 | i | i | i
Cc1cccc(C)c1NC(=O)C1c2cccc[n+]2CC(=O)N1Cc1ccc2c(c1)OCO2 (centres undefined) | i | i | i | i | i | i
NC1=NC(=O)/C(=C/c2cn(CCC(=O)O)nc2-c2ccc(F)cc2)S1 | i | i | i | i | i | i
COC(=O)C1=C(C(=O)OC)[C@@H]2Nc3ccccc3[C@@]23C[C@@H](C(=O)OC)N(C(=O)c2ccco2)C3=N1 | i | i | i | nt | i | i
CCOCC(=O)Nc1cc(S(=O)(=O)N2CCOCC2)ccc1N1CCCCC1 | i | i | i | 75 | i | i
CCOc1cc(CNCc2ccccn2)cc(Cl)c1OC | i | i | i | i | i | i
COc1cc(CN(CC2CCCO2)C(=O)c2cccs2)cc(OC)c1OC (centres undefined) | i | i | 18 | i | 26 | i
C=CCNC(=S)N1CCN(CCN=CC2=C(O)CC(c3ccc(Cl)cc3)CC2=O)CC1 (centres undefined) | i | i | i | i | i | i
CCCNC(=O)c1cc(C2CCCCN2C(=O)c2ccc(C#N)cc2)on1 (centres undefined) | nt | i | nt | nt | i | i
COc1ccc(-n2c(=S)[nH]c3cc(C(=O)NCc4ccccc4OC)ccc3c2=O)c(OC)c1 | i | i | i | i | i | i
COc1ccc(N(C)S(=O)(=O)c2ccc3c(c2)NC(=O)CC(=O)N3)c(OC)c1 | i | i | i | 70 | i | i
COc1ccccc1-n1c(CNC(=O)c2ccco2)n[nH]c1=S | i | i | i | i | i | i
O=C1[C@H]2[C@@H](c3ccccc3)N[C@]3(CCCN(Cc4ccccc4)C3=O)[C@H]2C(=O)N1Cc1ccccc1 | nt | i | nt | nt | i | i
COc1ccc(C(=O)Nc2ccccc2C(=O)NCCN2CCOCC2)cc1 | i | i | 23 | i | i | i
C=C1CC2C(=O)N(Cc3ccccc3)C(C(=O)OCC)(C(=O)OCC)C1N2C(=O)OC(C)(C)C (centres undefined) | i | i | i | nt | i | i
COc1ccc(CC(=O)NCc2n[nH]c(=S)n2-c2ccc(F)cc2)cc1 | i | i | i | i | i | i
Cc1ccc(CCC(=O)Nc2ccc(N(C)C)cc2)o1 | i | i | i | i | i | i
CS(=O)(=O)N1CCC(Oc2cccc(C(=O)NCCCOc3cccnc3)c2)CC1 | i | i | i | i | i | i
COc1cc2oc(=O)ccc2cc1[C@H](O)[C@@H](O)C(C)(C)O | nt | i | nt | nt | i | i
O=CN1N=C(c2ccccc2)CC1c1ccc(Cl)cc1 (centres undefined) | i | i | i | i | i | i
COc1ccc(C)cc1NC(=O)NCc1ccco1 | i | i | i | 61.0 | i | i
O=C(Nc1ccc(Cl)cc1)c1ccco1 | i | i | i | i | i | i
Cc1ccccc1NC(=O)C1c2cccc[n+]2CC(=O)N1c1c(C)cccc1C (centres undefined) | i | i | i | 94.9 | i | i
